This passage reports growth results from PubChem BioAssay (NCI).

Some test systems named below: RPMI-8226 leukemia; OVCAR-8 ovarian; OVCAR-5 ovarian; OVCAR-4 ovarian; SK-OV-3 ovarian; IGROV1 ovarian; OVCAR-3 ovarian; HS 578T breast; NCI/ADR-RES ovarian; T-47D breast; BT-549 breast; MDA-MB-435 melanoma; SW-620 colon; MCF7 breast; HCT-116 colon; HCC-2998 colon; KM12 colon.
Holding throughout (assay): NCI-60 one-dose screen, 48 h (100 = growth as untreated, 0 = no growth, -100 = all killed)
Settings in all cases: 10 µM unless noted

The panel holds about 83,000 compounds, 20% with a hit somewhere; the sample as a whole holds those more often.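 Single-concentration screen, 48 h exposure, 96-well plates. Endpoint: percent growth. Below 10 = active.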 A number with no mark means an inactive call. Activity calls are given as the source filed them.

With `COc1cc(NC(=O)Nc2cnc(Nc3ccc(N4CCOCC4)cc3)nc2Oc2ccc(C(F)(F)F)cc2)cc(OC)c1`, the growth in the assay on RPMI-8226 leukemia is 92.5%; in the assay with OVCAR-8 ovarian it was 100%; in the assay on OVCAR-5 ovarian, 116%; with OVCAR-4 ovarian, 111%; in the assay on SK-OV-3 ovarian it was 104%; in the assay on IGROV1 ovarian, 104%. The growth with OVCAR-3 ovarian is 110%; with HS 578T breast, 99.4%; with NCI/ADR-RES ovarian it was 104%; in the assay on T-47D breast, 98.4%; in the assay on BT-549 breast, 111%; with MDA-MB-435 melanoma, 107%. Also, the growth was 107% with SW-620 colon; 101% in the assay with MCF7 breast; 104% in the assay with HCT-116 colon; 104% with HCC-2998 colon; 103% in the assay with KM12 colon.

`N#CCNc1ccc(C(=O)O)cc1`: the growth in the assay with RPMI-8226 leukemia was 102%; in the assay on OVCAR-8 ovarian, 102%; in the assay with OVCAR-5 ovarian it was 120%; with OVCAR-4 ovarian it was 117%; in the assay on SK-OV-3 ovarian, 105%; with IGROV1 ovarian it was 103%. Further, the growth with OVCAR-3 ovarian was 110%; with HS 578T breast, 105%; with NCI/ADR-RES ovarian, 105%; in the assay on T-47D breast, 99.2%; with BT-549 breast, 106%; in the assay with MDA-MB-435 melanoma it was 101%. The growth with SW-620 colon is 103%; in the assay on MCF7 breast, 98.9%; with HCT-116 colon, 103%; in the assay on HCC-2998 colon, 104%; in the assay with KM12 colon, 105%.

As to `CCOC(=O)c1c(-c2ccc(O)cc2)c(C#N)c2c(C#N)c(N)nn2c1N`, the growth with RPMI-8226 leukemia was 38.7%; with OVCAR-8 ovarian, 70.8%; in the assay with OVCAR-5 ovarian, 89.3%; with OVCAR-4 ovarian it was 81%; with SK-OV-3 ovarian, 75.5%; with IGROV1 ovarian, 52.3%. Moreover, the growth was 66.3% with OVCAR-3 ovarian; 70.2% in the assay on HS 578T breast; 95.9% in the assay with NCI/ADR-RES ovarian; 28.2% in the assay with T-47D breast; 60.9% in the assay on BT-549 breast; 1.63% (active) with MDA-MB-435 melanoma. Also, the growth is 42.6% in the assay on SW-620 colon; 31.5% with MCF7 breast; 67.6% in the assay on HCT-116 colon; 80.9% with HCC-2998 colon; 47.5% with KM12 colon.

On to `NC(=O)c1ccc(C2C3=C(CCCC3=O)OC3=C2C(=O)c2ccccc2C3=O)cc1` (stereo unspecified), for which the growth in the assay on RPMI-8226 leukemia was 18.6%; with OVCAR-8 ovarian, -1.42% (active); in the assay on OVCAR-5 ovarian it was 96.4%; with OVCAR-4 ovarian, -12.8% (active); in the assay on SK-OV-3 ovarian, 104%; in the assay on IGROV1 ovarian, 8.86% (active). Further, the growth in the assay on OVCAR-3 ovarian is -20.4% (active); with HS 578T breast, 67.1%; in the assay with NCI/ADR-RES ovarian, 79.8%; in the assay on T-47D breast it was -1.02% (active); in the assay with BT-549 breast, 81.4%; with MDA-MB-435 melanoma, -87.4% (active). Moreover, the growth in the assay on SW-620 colon is 12%; in the assay with MCF7 breast it was -28.8% (active); with HCT-116 colon, 1.17% (active); in the assay on HCC-2998 colon, 77.7%; in the assay with KM12 colon it was 44.1%.

Regarding `CN(C)CCCn1c2c(c3cc(-c4cccc(S(N)(=O)=O)c4)ccc3c1=O)C(=O)c1ccccc1-2`, the growth with RPMI-8226 leukemia is 70.3%; in the assay with OVCAR-8 ovarian, 56%; in the assay with OVCAR-5 ovarian it was 97.7%; in the assay with OVCAR-4 ovarian it was 82.3%; in the assay on SK-OV-3 ovarian, 67.8%; in the assay with IGROV1 ovarian, 66.7%. Further, the growth in the assay on OVCAR-3 ovarian is 87.8%; with HS 578T breast, 99.6%; with NCI/ADR-RES ovarian it was 70.6%; with T-47D breast it was 74.7%; with BT-549 breast, 76.1%; with MDA-MB-435 melanoma, 80.3%. Besides, the growth in the assay on SW-620 colon is 36.8%; in the assay on MCF7 breast, 27.7%; with HCT-116 colon it was -82.6% (active); in the assay on HCC-2998 colon it was 77.2%; in the assay on KM12 colon, 65.5%.

In the case of `CC1(C)CC[C@]2(c3nnc(-c4ccncc4)o3)CC[C@]3(C)C(=CC[C@@H]4[C@@]5(C)CCC(=O)C(C)(C)[C@@H]5CC[C@]43C)[C@@H]2C1`, the growth in the assay on RPMI-8226 leukemia was 62.4%; in the assay with OVCAR-8 ovarian it was 81.1%; with OVCAR-5 ovarian it was 99.9%; in the assay on OVCAR-4 ovarian it was 89.2%; in the assay with SK-OV-3 ovarian it was 104%; with IGROV1 ovarian, 93.2%. Further, the growth in the assay on OVCAR-3 ovarian is 80.8%; with HS 578T breast, 98.6%; with NCI/ADR-RES ovarian, 97.2%; in the assay on T-47D breast, 65.9%; in the assay with BT-549 breast it was 80.3%; in the assay on MDA-MB-435 melanoma, 79.6%. The growth in the assay on SW-620 colon was 85.2%; in the assay on MCF7 breast, 64.6%; in the assay on HCT-116 colon, 61.3%; with HCC-2998 colon, 94.8%; in the assay on KM12 colon, 93.8%.

`c1ccc(Sc2ncccn2)nc1`: the growth in the assay on RPMI-8226 leukemia was 65.6%; with OVCAR-8 ovarian it was 100%; with OVCAR-5 ovarian, 101%; in the assay with OVCAR-4 ovarian, 98.1%; with SK-OV-3 ovarian, 99.4%; in the assay with IGROV1 ovarian, 108%. Further, the growth in the assay on OVCAR-3 ovarian was 102%; in the assay with HS 578T breast it was 94%; with NCI/ADR-RES ovarian, 96.4%; in the assay with T-47D breast, 99.4%; in the assay on BT-549 breast, 137%; in the assay on MDA-MB-435 melanoma it was 104%. In addition, the growth is 95.3% with SW-620 colon; 93.2% in the assay on MCF7 breast; 99.3% in the assay on HCT-116 colon; 101% in the assay on HCC-2998 colon; 106% in the assay on KM12 colon.

For the compound `Cc1nc2sc(C(=O)Nc3cccc(Cl)c3C)c(N)c2cc1C(C)O` (stereo unspecified), the growth in the assay with RPMI-8226 leukemia is 17.8%; in the assay with OVCAR-8 ovarian, 21.9%; with OVCAR-5 ovarian it was 55.8%; in the assay on OVCAR-4 ovarian it was 54.2%; in the assay on SK-OV-3 ovarian it was 22.8%; in the assay on IGROV1 ovarian, 31.6%. Further, the growth is -5.67% (active) with OVCAR-3 ovarian; 31.8% in the assay on HS 578T breast; 7.9% (active) in the assay with NCI/ADR-RES ovarian; 44.4% in the assay on T-47D breast; 51.3% in the assay with BT-549 breast; 1.51% (active) with MDA-MB-435 melanoma. For the same compound, the growth in the assay with SW-620 colon was 38.5%; in the assay with MCF7 breast, 16.6%; with HCT-116 colon, 13.9%; in the assay with HCC-2998 colon, 30.4%; in the assay on KM12 colon it was 19.1%.
